From PubChem BioAssay
Measured potencies and affinities stand elsewhere. The source made the active and inactive calls.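 How the source made its calls, unless noted: active means a dose-response fit showing signal loss, with half-maximal concentration no higher than twice the top tested dose; inconclusive means flat fit between 30% and 70% signal loss, or poor fit; inactive means the rest.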

Test: C. neoformans lysis by adenylate kinase leakage – AK release luminescence, cherry-picks, dose response (AID 687000;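 active means fitted dose curve reaches 40% lysis signal rise at or below the highest valid concentration tested for that sample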;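 further: luminescent detection of adenylate kinase leaking from lysed yeast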)
Conditions: 4 h, 100% = twice the neutral-control signal; series mostly up to 15 µM

Row | SMILES | outcome
1 | C[C@@H]1CN([C@H](C)CO)C(=O)c2cc(NC(=O)Nc3cccc4ccccc34)ccc2O[C@@H]1CN(C)C(=O)Nc1ccccc1 | inactive
2 | O=C(CSc1ncnc2c1cnn2-c1ccccc1)Nc1ccc2c(c1)OCO2 | inactive
3 | COc1ccc(C2=Nc3ccccc3NC(=O)C2N(C(=O)c2cc3ccccc3[nH]2)c2ccccc2)cc1 (stereo not drawn) | inactive

Test: viability loss in HepG2 hepatoma cells – cell-based, cherry-picks, set 2, cytotoxicity control, dose response (AID 687002)
Conditions: ATP luminescence (CellTiter-Glo), 48 h; series mostly up to 26 µM

Row | SMILES | outcome
4 | CCNC(=O)C[C@H]1CC[C@H](NC(=O)NC2CCCCC2)[C@@H](CO)O1 | inactive
5 | Cc1cccc(C)c1NC(=O)CN(C)C(=O)C1CCCCC1 | inactive
6 | COc1ccc(CN(C)C[C@H]2Oc3ccc(NC(=O)Nc4ccc(F)cc4)cc3CC(=O)N([C@@H](C)CO)C[C@@H]2C)cc1 | inactive
7 | COc1cccc(S(=O)(=O)Nc2ccc3c(c2)[C@H]2C[C@H](CC(=O)N(C)C)O[C@@H](CO)[C@H]2O3)c1 | inactive
8 | CCCC(=O)N1CCC1(C)C(=O)Nc1ccc(C)cc1 (stereo not drawn) | inactive
9 | COc1ccc(NC(=S)NCc2ccc(Cl)cc2)c(OC)c1 | inactive
10 | O=C(NCCc1ccccc1)[C@@H]1[C@@H](CO)[C@@H]2Cn3c(cccc3=O)[C@H]1N2C(=O)C1CCC1 | inactive
11 | CC(C)NC(=O)Nc1ccc2c(c1)C(=O)N([C@@H](C)CO)C[C@H](C)[C@@H](CN(C)S(=O)(=O)c1cccs1)OCCCC[C@H](C)O2 | inactive
12 | C[C@H](CO)N1C[C@H](C)[C@H](CN(C)Cc2ccc(-c3ccccc3)cc2)Oc2c(NC(=O)c3ccncc3)cccc2C1=O | inactive
13 | C[C@@H]1CN([C@@H](C)CO)C(=O)c2cc(NS(=O)(=O)c3cn(C)cn3)ccc2O[C@@H](C)CCCCO[C@@H]1CN(C)Cc1ccc(C(F)(F)F)cc1 | inactive
